Drawing on PubChem BioAssay, this text covers composite z-score and z-score for 5 compounds.

The structures appear in SMILES notation. Calls of active or inactive are those of the source.

Experiment [1] in a line: small molecules captured by biotinylated probe aFSTL3 – biochemical, small-molecule microarray, fluorescence 635/667, stem cell growth factor project, primary screen (AID 1064).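 Note: measures binding of the biotinylated anti-FSTL3 antibody to printed compounds.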 Conditions: higher = more signal.
The nature of experiment [2]: binders from COS7 lysate, DM2A8 probe, primary screen, torsin A project, cell lysate, small-molecule microarray, fluorescence 635/667 (AID 1065). Conditions: higher = more signal, COS7 lysate expressing mutant human TOR1A.
Experiment [3] can be described thus: small molecules captured by biotinylated probe aFGF2 – biochemical, small-molecule microarray, fluorescence 635/667, stem cell growth factor project, primary screen (AID 1067).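 Note: measures binding of biotinylated aFGF2 protein to printed compounds on slides; z-score merges feature fluorescence and signal-to-noise across triplicate slides.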 Conditions: higher = more signal.
Experiment [4] can be described thus: small molecules captured by biotinylated probe aFGF10 – biochemical, small-molecule microarray, fluorescence 635/667, stem cell growth factor project, primary screen (AID 1071).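 Note: score merges 667 nm spot intensity and signal to noise from triplicate slides.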 The following applies: higher = more signal.
The target in experiment [5] is Neurogenic locus notch homolog protein 2 (Homo sapiens) (UniProt Q04721). The experiment can be described thus: small molecules binding Notch2 protein – biochemical, small-molecule microarray, 635 nm fluorescence, stem cell growth factors, primary screen (AID 1073). The following applies: higher = more signal.
In experiment [6] the target is Pro-neuregulin-1, membrane-bound isoform (Homo sapiens) (UniProt Q02297). Description: small molecules binding neuregulin-1 protein – biochemical, small-molecule microarray, fluorescence 635/667, psychiatric disease protein project, primary screen (AID 1075).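 Note: score combines 667 nm spot fluorescence with signal to noise.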 The following applies: NRG1 binding, 635 nm fluorescence, higher = more signal.
For experiment [7], the system named is Neuregulin-1 EGF-like domain. The experiment can be described thus: small molecules binding NRG1 EGF domain – biochemical, small-molecule microarray, 635 nm fluorescence, primary screen (AID 1081).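 Note: binding of the protein to compounds printed on small-molecule microarray slides.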 The following applies: higher = more signal.
A short description of experiment [8]: FRG1 expression reporter modulators in myotubes – cell-based, C2C12 myotubes, firefly/Renilla luciferase, luminescence, FRG1 inhibition for FSHD, primary screen (AID 1084). Conditions: FRG1 promoter luciferase, higher = more signal, called active from +8 up or from −8 down.
The nature of experiment [9]: small molecules captured by biotinylated probe aFST – biochemical, small-molecule microarray, fluorescence 635/667, stem cell growth factor project, primary screen (AID 1086).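 Note: score merges 667 nm fluorescence with signal-to-noise of each printed compound spot.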 Conditions: higher = more signal.
A short description of experiment [10]: binders of probe aHhip on microarray, primary screen, stem cell growth factor project, biochemical, small-molecule microarray, fluorescence 635/667 (AID 1087).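 Note: score merges spot fluorescence at 667nm with spot signal to noise ratio.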 Conditions: higher = more signal.
In experiment [11] the test system is PRMT1 (protein arginine N-methyltransferase 1). Description: small molecules binding arginine methyltransferase PRMT1 – biochemical, small-molecule microarray, 635 nm fluorescence, primary screen (AID 1088).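 Note: binding of Prmt1 protein to compounds spotted on small-molecule microarray slides.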 Conditions: higher = more signal.
Experiment [12] is described as follows: growth effects on S. cerevisiae YJM789 – YJM789 clinical isolate, OD600, 24 h, basal, primary screen (AID 1089).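 Note: growth of clinical yeast isolate S. cerevisiae YJM 789 seeded 1000 cells per well; test concentration not given here.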 Conditions: higher = more signal, called active from +8 up or from −8 down.
A short description of experiment [13]: S. pombe growth modifiers, basal conditions – strain 972, OD600, 24 h, no modulator, primary screen (AID 1090).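 Note: basal condition with compound alone and no growth modifier present; test concentration not given here.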 Conditions: S. pombe 972 growth, higher = more signal, called active from +8 up or from −8 down.
Experiment [14] can be described thus: budding yeast growth modifiers under rapamycin – strain BY4716, OD600, 96 h, primary screen (AID 1091). Note: test concentration not given here. The following applies: S. cerevisiae BY4716 + rapamycin, higher = more signal, called active from +8 up or from −8 down.
The target in experiment [15] is Torsin-1A-interacting protein 2 (Homo sapiens) (UniProt Q8NFQ8). The experiment can be described thus: small molecules binding lysate-expressed LULL1 – cell lysate, human LULL1 lysate, 635/667 nm fluorescence, primary screen (AID 1092).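 Note: probe is lysate of COS7 cells overexpressing human LULL1; score merges per-feature 667 nm fluorescence with signal-to-noise.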 Conditions: small-molecule microarray, hLULL1 lysate binding, 635 nm fluorescence; higher = more signal.
Experiment [16] can be described thus: optical density change of DRC41 E. coli – strain DRC41, OD650, 24 h, E. coli filamentation project, primary screen (AID 1093).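 Note: MC1000 strain lacking acrAB efflux and sulA so SOS filamentation is blocked; test concentration not given here.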 The following applies: E. coli DRC41 growth, higher = more signal, called active from +8 up or from −8 down.
The nature of experiment [17]: probe aLefty2 binding to arrayed compounds – biochemical, biotinylated probe, 635/667 nm fluorescence, primary screen (AID 1094).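 Note: score merges spot fluorescence near 667 nm with spot signal-to-noise ratio.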 The following applies: small-molecule microarray, higher = more signal.
Experiment [18] concerns Noggin (protein binding on small-molecule microarray). The experiment can be described thus: small molecules binding Noggin protein – biochemical, 635/667 nm fluorescence, primary screen (AID 1095).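 Note: score merges 667 nm feature fluorescence with signal to noise over triplicate slides.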 Conditions: 635 nm fluorescence, higher = more signal.
In experiment [19] the target is Neurogenic locus notch homolog protein 3 (Homo sapiens) (UniProt Q9UM47). Description: small molecules binding NOTCH3 protein – biochemical, 635/667 nm fluorescence, primary screen (AID 1096). Conditions: small-molecule microarray, 635 nm fluorescence, higher = more signal.
A short description of experiment [20]: probe aEGFR binding to arrayed compounds – biochemical, biotinylated probe, 635/667 nm fluorescence, primary screen (AID 1097).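 Note: probe is a biotinylated anti-EGFR antibody binding compounds printed on slides; score combines fluorescence near 667 nm and signal to noise of each spot.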 The following applies: small-molecule microarray, higher = more signal.

Pro-neuregulin-1, membrane-bound isoform (Homo sapiens), sequence (Q02297 whole entry, looked up, the tested form may be a part, canonical isoform): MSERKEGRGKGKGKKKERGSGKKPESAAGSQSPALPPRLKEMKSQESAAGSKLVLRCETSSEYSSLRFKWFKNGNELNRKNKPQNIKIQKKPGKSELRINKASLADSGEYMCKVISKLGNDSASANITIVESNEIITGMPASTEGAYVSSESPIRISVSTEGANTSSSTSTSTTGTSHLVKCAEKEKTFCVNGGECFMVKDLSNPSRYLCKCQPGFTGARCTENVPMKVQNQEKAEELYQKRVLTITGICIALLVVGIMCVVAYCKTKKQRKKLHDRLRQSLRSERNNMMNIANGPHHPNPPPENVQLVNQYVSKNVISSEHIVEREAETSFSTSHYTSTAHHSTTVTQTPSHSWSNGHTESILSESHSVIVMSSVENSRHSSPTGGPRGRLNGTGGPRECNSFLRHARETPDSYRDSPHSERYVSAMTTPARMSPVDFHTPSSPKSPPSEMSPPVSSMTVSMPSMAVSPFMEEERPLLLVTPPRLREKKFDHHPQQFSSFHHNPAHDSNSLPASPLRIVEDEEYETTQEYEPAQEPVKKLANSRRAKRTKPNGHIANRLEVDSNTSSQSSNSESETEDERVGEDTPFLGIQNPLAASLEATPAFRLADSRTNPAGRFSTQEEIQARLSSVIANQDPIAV
Neurogenic locus notch homolog protein 3 (Homo sapiens), sequence (Q9UM47 whole entry, looked up): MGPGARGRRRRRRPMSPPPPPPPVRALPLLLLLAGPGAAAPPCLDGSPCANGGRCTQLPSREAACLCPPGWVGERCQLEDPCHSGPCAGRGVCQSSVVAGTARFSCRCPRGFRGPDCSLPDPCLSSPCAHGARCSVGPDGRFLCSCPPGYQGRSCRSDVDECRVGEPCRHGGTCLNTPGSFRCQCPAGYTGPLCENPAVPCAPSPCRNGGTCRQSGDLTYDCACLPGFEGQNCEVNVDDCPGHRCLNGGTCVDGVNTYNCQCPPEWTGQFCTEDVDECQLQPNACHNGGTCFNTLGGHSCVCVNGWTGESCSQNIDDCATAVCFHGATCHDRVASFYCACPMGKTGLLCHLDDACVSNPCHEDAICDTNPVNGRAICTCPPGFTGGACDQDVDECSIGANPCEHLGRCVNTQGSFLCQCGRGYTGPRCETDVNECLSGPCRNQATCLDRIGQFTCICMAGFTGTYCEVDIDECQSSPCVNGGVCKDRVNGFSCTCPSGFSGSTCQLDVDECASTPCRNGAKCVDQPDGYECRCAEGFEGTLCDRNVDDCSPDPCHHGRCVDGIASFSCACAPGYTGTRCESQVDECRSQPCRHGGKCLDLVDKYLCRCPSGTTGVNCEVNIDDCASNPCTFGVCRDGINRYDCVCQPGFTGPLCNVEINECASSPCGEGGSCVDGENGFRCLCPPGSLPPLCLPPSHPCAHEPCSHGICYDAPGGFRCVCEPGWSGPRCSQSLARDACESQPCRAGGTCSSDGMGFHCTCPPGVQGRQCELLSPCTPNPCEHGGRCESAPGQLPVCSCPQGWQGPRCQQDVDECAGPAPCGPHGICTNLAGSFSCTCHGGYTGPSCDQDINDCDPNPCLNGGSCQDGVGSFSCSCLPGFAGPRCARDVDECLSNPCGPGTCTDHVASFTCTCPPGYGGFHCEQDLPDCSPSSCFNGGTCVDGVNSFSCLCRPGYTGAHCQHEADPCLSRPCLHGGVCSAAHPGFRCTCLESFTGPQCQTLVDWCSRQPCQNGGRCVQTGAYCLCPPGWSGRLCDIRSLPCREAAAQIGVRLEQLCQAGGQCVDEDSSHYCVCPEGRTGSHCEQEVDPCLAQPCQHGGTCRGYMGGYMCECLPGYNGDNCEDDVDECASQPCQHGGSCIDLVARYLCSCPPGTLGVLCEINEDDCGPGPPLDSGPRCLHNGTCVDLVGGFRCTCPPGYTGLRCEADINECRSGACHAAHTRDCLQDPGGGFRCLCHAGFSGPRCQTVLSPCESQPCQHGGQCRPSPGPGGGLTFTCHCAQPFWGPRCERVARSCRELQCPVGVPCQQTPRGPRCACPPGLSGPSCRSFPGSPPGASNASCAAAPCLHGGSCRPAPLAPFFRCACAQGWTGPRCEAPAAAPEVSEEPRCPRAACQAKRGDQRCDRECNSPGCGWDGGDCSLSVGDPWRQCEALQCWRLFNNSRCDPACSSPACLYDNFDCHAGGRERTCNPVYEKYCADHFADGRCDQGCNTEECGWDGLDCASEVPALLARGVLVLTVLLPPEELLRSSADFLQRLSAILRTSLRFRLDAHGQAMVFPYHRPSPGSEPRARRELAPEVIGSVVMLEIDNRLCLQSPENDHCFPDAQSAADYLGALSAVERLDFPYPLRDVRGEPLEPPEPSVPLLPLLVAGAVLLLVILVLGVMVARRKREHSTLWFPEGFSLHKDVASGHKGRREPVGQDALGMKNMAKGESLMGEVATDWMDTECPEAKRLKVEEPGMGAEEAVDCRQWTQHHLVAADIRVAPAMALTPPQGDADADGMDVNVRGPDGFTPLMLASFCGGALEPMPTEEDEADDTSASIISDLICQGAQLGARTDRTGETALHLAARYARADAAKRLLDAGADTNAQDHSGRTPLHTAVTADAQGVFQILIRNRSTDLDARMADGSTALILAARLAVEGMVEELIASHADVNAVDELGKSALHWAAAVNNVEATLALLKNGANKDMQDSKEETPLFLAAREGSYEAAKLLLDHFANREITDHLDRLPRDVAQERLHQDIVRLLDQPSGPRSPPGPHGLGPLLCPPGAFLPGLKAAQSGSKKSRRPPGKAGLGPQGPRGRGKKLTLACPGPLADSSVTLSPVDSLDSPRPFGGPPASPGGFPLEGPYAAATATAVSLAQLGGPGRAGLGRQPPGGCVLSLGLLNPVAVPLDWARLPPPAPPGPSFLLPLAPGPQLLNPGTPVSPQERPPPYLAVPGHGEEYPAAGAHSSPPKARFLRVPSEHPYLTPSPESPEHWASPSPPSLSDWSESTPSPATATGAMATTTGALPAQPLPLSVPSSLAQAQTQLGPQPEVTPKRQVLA
Torsin-1A-interacting protein 2 (Homo sapiens), sequence (Q8NFQ8 whole entry, looked up): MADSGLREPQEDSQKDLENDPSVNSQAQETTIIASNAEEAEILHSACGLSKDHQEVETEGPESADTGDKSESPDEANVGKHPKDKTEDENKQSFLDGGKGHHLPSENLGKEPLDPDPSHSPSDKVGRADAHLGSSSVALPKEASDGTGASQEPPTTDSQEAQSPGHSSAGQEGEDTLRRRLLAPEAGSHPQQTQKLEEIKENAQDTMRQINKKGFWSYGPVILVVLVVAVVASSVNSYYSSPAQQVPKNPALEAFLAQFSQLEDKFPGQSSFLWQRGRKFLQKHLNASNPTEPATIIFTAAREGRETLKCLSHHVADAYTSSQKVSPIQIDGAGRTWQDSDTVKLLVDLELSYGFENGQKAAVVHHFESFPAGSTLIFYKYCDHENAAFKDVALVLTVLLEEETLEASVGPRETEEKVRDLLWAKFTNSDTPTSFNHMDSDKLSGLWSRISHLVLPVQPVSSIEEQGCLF

In the case of `COc1cc2c(cc1OC)CN(C(=O)[C@@H]1[C@H]3C(=O)O[C@H](c4ccccc4)[C@H](c4ccccc4)N3[C@H](c3ccc(O)cc3)[C@@]13C(=O)Nc1ccc(C#CCCO)cc13)CC2`, the composite z-score in experiment [1] was -0.281; in [2], 0.0865; in experiment [3], -0.0962; in experiment [4], 0.658; in [5] it was 0.711; in experiment [6], 1.39. Also, the composite z-score in experiment [7] is 1.17; in experiment [9] it was 0.628; in experiment [10], -0.201; in experiment [11], 1.34; in experiment [15] it was 2.5; in [17], -0.0809. Besides, the values for the composite z-score in [18], in experiment [19] and in [20] were 0.32, 0.667 and -0.0424, respectively. Besides, the z-score in [8] is -0.101 (inactive); in experiment [12], 1.09 (inactive); in experiment [13], 0.673 (inactive); in experiment [14], 1.81 (inactive); in [16] it was -0.385 (inactive).
`O=C1NC(=O)C2C1C=CC(C(O)c1ccccn1)N2Nc1ccc(Cl)cc1Cl` (stereo not given): the composite z-score in experiment [1] was -0.0358; in experiment [2], -0.0795; in experiment [3], -0.0132; in [4] it was 0.895; in experiment [5], 1.16; in experiment [6], 1.36. In addition, the composite z-score is 0.626 in experiment [7]; 0.737 in experiment [9]; 0.154 in experiment [10]; 0.195 in experiment [11]; 3.35 in [15]; 0.091 in experiment [17]. For the same compound, the composite z-score in experiment [18] was -0.291; in [19], 0.259; in experiment [20], -0.0271. For the same compound, the z-score in experiment [8] is 0.362 (inactive); in experiment [12], -1.09 (inactive); in [13], 0.154 (inactive); in experiment [14], -0.458 (inactive); in experiment [16], -0.402 (inactive).
As for `C=CCC(OC(C)=O)[C@@H]1[C@@H](N(Cc2ccc(-c3cccc(C(F)(F)F)c3)o2)C(=O)c2ccc(C)cc2)c2cc(OCCCO)ccc2N1C(=O)Cc1ccc(OC)cc1` (stereo not given in full), the composite z-score was 0.002 in experiment [1]; -0.315 in experiment [2]; -0.0639 in [3]; 0.0732 in [4]; -0.489 in experiment [5]; -0.0798 in [6]. Further, the composite z-score was -0.986 in [7]; 0.382 in [9]; 0.0373 in [10]; -0.118 in experiment [11]; -0.639 in experiment [15]; -0.131 in experiment [17]. The composite z-score was -0.0236 in [18], -0.0141 in [19] and -0.0828 in [20]. The z-score in experiment [8] was -0.287 (inactive); in [12], 0.9 (inactive); in experiment [13] it was 0.145 (inactive); in experiment [14], 0.0453 (inactive); in experiment [16], 1.34 (inactive).
In the case of `COc1cc2c(cc1O)C(c1cccs1)N(Cc1sc3ccccc3c1Cl)CC2` (stereo not given), the composite z-score was -0.181 in experiment [1]; 1.14 in experiment [2]; 0.115 in [3]; 1.18 in experiment [4]; 1.55 in [5]; 2.09 in experiment [6]. Further, the composite z-score was 1.42 in experiment [7]; 1.11 in experiment [9]; 3.57 in experiment [10]; 1.53 in experiment [11]; 3.3 in [15]; 0.105 in [17]. Besides, the composite z-score in [18] turned out to be 1.03; in [19], 1.03; in experiment [20], 0.14. Also, the z-score is -0.19 (inactive) in experiment [8]; -0.642 (inactive) in experiment [12]; -1.93 (inactive) in experiment [13]; -1.63 (inactive) in experiment [14]; -0.31 (inactive) in experiment [16].
As to `COCC(=C=CC[C@@H](O)c1ccc(OCCO)cc1)CCO`, the composite z-score in experiment [1] was -0.394; in [2], 1.19; in experiment [3], -0.0861; in experiment [4], 0.115; in experiment [5], -0.0206; in [6], 1.45. In addition, the composite z-score in experiment [7] was 0.745; in [9], 0.17; in [10] it was -0.249; in experiment [11], 0.271; in [15], 1.73; in experiment [17] it was -0.132. Moreover, the composite z-score is 0.913 in experiment [18], 0.622 in [19] and -0.125 in experiment [20]. Also, the z-score was 1.67 (inactive) in experiment [8]; 0.177 (inactive) in experiment [12]; 0.0708 (inactive) in experiment [13]; -0.18 (inactive) in experiment [14]; 0.802 (inactive) in experiment [16].
